Among the data in PubChem BioAssay (NCI) are growth values, retold here.

About 83,000 compounds went through this panel and 20% of them were active in at least one assay; those are over-represented in the sample as a whole.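 Each cell line was grown in a 96-well plate and treated with one concentration of compound for 48 hours. Values below 10 were considered active.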 Unmarked numbers belong to inactive results. Activity calls are given as the source filed them.

This assay relates to HS 578T breast. In words: NCI-60 one-dose screen, 48 h (100 = growth as untreated, 0 = no growth, -100 = all killed). The following applies: 10 µM unless noted. Here is the method: Growth inhibition of the HS 578T human tumor cell line is measured as a screen for anti-cancer activity. Cells are grown in 96 well plates and exposed to the test compound for 48 hours. Compounds are tested at a single concentration, which is 10^-5 M for most compounds. The reported endpoint is percent growth (GI% or GIPRCNT), where numbers from 0 - 100% represent growth inhibition, and numbers from -100% - 0 represent cell death. For example, a value of 40 represents 60% growth inhibition. A value of 0 means no net growth occurred over the course of the experiment. A value of -40 indicates 40% of cells at the beginning of the experiment died by the end of the experiment. A value of -100 means all cells are dead at the end of the experiment.
NCI-60 Human Tumor Cell Lines Screen was performed using the standard one-dose NCI protocol, which is described in more detail at https://dtp.cancer.gov/discovery_development/nci-60/default.htm.
Compounds with GIPRCNT values below 10 were considered active. Activity score was based on GIPRCNT using the following formula: […]
Score is 0 for GIPRCNT values of 100 or above, 50 for GIPRCNT values of 0, and 100 for GIPRCNT values of -100.
For `O=C(c1ccccc1)N(C(=S)NCCc1ccc(Cl)cc1)c1ccccc1`, the growth is 112%.
For `O=C(Nc1ccc(C23CC4CC(CC(c5ccccc5)(C4)C2)C3)cc1)c1cccs1`, the growth was 92.7%.
Take `O=C1N=c2ccccc2=C1c1sc(=Nc2ccccc2)n(Nc2ccccc2)c1O`: the growth was 102%.
For the compound `O=C(Nc1ccccc1O)c1ccc(-c2ccc(Cl)cc2Cl)o1`, the growth is 93.8%.
On to `COc1cc(/C=C2\CN(C)C/C(=C\c3cc(CN4CCCCC4)c(O)c(OC)c3)C2=O)cc(CN2CCCCC2)c1O`, for which the growth is 81.9%.
As for `Cc1ccc(OCCCCCCNCCO)c(C)c1`, the growth is 18.5%.
Take `N#CC(C#N)=Cc1c(-c2ccccc2)[nH]c2ccccc12`: the growth was -1.19% (active).
To `CC(=O)n1cc(-c2c[nH]c3ccccc23)c(-c2ccc(Cl)cc2)n1` belongs 94%; to `Cc1[nH]c2ccccc2c(=O)c1CC=C(Cl)Cl`, 84.2%.
For `COc1ccc(-c2nnc(COc3ccc(C(=O)/C=C/c4ccco4)cc3)o2)cc1`, the growth was 92.6%.
On to `CCOc1cc2c(cc1OCC)C(c1cc(C)c(O)c(C)c1)NCC2` (stereo not given), for which the growth is 107%.
To `O=C(Nc1ccccc1O)c1ccc(Oc2cccc(C(=O)Nc3ccccc3O)c2)cc1` belongs 40.6%; to `CC(=O)SC1CC(=O)C=C2CCC3C4CCC(=O)OC4(C)CCC3C21C` (stereo not given), 114%.
With `Cc1cc(Br)c(N)c(Br)c1` the figure was 109%; with `COc1ccc(Cn2c(Br)c3c(c2Br)-c2nc(NC(=O)c4ccc(OC)cc4)sc2CC3)cc1`, 58.1%; with `O=C(Nc1ccc(Cl)cc1F)c1cc(F)ccc1O`, 1.1% (active).
To `COc1ccc(Br)c(/C=C2\SC(=Nc3ccc(O)cc3)NC2=O)c1` belongs 86.5%.
Regarding `CCCCC1COc2cccc3c2N1C=C/C3=C\C(=O)N(C)c1ccccc1` (stereo not given), the growth was 78.4%.
With `CC(C)C[C@H](C(=O)N[C@@H](C)C(N)=O)N1CC=CCN(O)S1(=O)=O` the figure was 110% [5 µM]; with `O=c1nc2sc3nc4ccccc4cc3cc-2s1`, 79.9%.
In the case of `FC(F)(F)c1cccc(CNC2CCN(CCc3ccccc3)CC2)c1`, the growth was 88.1%.
For `CC1(O)COCCCCOc2c(CN)cccc2NC(=O)c2nc(cnc2N)-c2ccc(cc2)S(=O)(=O)C(C)(C)C1` (stereo not given), the growth was -53.2% (active).
In the case of `CNC(=O)c1cc(Oc2ccc(CC(=O)Nc3cc(C(C)(C)C)cn3C)cc2)ccn1`, the growth is 86.9%.
To `O=C(c1nc2ccccc2[nH]1)C1C(c2ccc(F)cc2)C2CC3CCCCC3N2[C@@]12C(=O)Nc1ccc(Cl)cc12` (stereo not given in full) belongs 69.2%; to `COC(=O)[C@@H]1CCCN1C(=O)[C@H]1CCCN1C(=O)[C@@H](Cc1c[nH]c2ccccc12)NC(=S)Nc1cc(C(F)(F)F)cc(C(F)(F)F)c1`, 11.6%; to `Cc1nc2ccccc2c(/C=C/c2ccccc2)c1C(=O)/C=C/c1ccc(Cl)cc1`, 27.9%.
With `COc1cccc(C(=O)Cn2cc(/C=C(\C#N)S(=O)(=O)c3ccccc3)c3ccccc32)c1`, the growth was 106%.
For `O=c1c(-c2nc3ccccc3[nH]2)cc2ccccc2n1Cc1cn(Cc2ccc(F)cc2)nn1`, the growth is -6.42% (active).
As to `COc1cc(/C=C2\CN(C)C/C(=C\c3cc(CN4CCCC4)c(O)c(OC)c3)C2=O)cc(CN2CCCC2)c1O`, the growth was 87.8%.
As for `O=c1oc2ccc(F)cc2c(=O)n1-c1ccc(Cl)cc1F`, the growth is -0.15% (active).
With `COc1ccc2c(c1)C=C1CSCC3=Cc4cc(OC)ccc4OC13O2`, the growth is -0.917% (active).
With `O=C(Nc1ccc(I)cc1F)c1cc(F)ccc1O`, the growth was -3.33% (active).
For the compound `O=Cc1c(OCc2cnnn2CC(=O)Nc2ccc(Br)cc2)ccc2ccccc12`, the growth is 85.1%.
Consider `COc1cccc(C(=O)NC(c2ccc(C)cc2)c2cc(Cl)c3cccnc3c2O)c1` (stereo not given), for which the growth was 34.5%.
`FC(F)(F)c1cccc(Nc2nc3ccccc3nc2Nc2cccc(C(F)(F)F)c2)c1`: the growth was -4.37% (active).
Take `CN1CCN(Cc2ccc(NC(=O)c3cncc(C#Cc4nc(N)nc5[nH]ncc45)c3)cc2C(F)(F)F)CC1`: the growth is 99.1%.
`COc1ccc(Cn2cc(Cn3c(=O)c(-c4nc5ccccc5[nH]4)cc4ccccc43)nn2)c(OC)c1OC`: the growth is -9.86% (active).
Turning to `O=C(c1ccccc1)N(CCc1ccc(Cl)cc1)C(=S)N(C(=O)c1ccccc1)c1ccccc1`, the growth is 108%.
With `O=C(Nc1ccc(Cl)cc1)c1cc2ccccc2cc1OP(=O)(O)O`, the growth is 32.9%.
Take `O=C1Nc2ccccc2/C1=C/c1ccc[nH]1`: the growth is 86.6%.
